This is part of a sample that, as a whole, favours compounds with a hit. Of some 79,000 tested, about 15% had one in any assay. Unmarked numbers belong to inactive results. Active and inactive are the calls of the source. Cut-off read from the data, not from the text of the source: active = growth inhibition above about 70%; inactive = the rest.
Test: NCI Yeast Anticancer Drug Screen. Data for the rad50 strain (AID 155);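 note: 0% = growth of vehicle-only cultures of the same strain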
Details: S. cerevisiae rad50 strain growth inhibition; at 5.0 µM (retest, dose inferred, filed as 0.5); stronger effect = higher value
In short: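 Yeast carrying a defined DNA repair defect were exposed to test compounds, and growth was compared with vehicle-treated controls to give percent inhibition.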

Row | Compound | growth inhibition
1 | Oc1ccccc1N=CC1CCCCC1 | -61%
2 | CC(O[Si](c1ccccc1)(c1ccccc1)C(C)(C)C)[C@H](NC(=O)OC(C)(C)C)C(=O)O[Si](c1ccccc1)(c1ccccc1)C(C)(C)C (stereo not given in full) | 91% (active)
3 | Cn1c(=O)c2c3oc(=O)cc(O)c3c(=O)n3c4ccccc4n(c1=O)c23 | 38%
4 | CCCCCCCCCCCCCCC(O)C(=O)O (stereo not given) | -6%
5 | O=[N+]([O-])c1cc(I)cc(/C=N/NS(=O)(=O)c2ccc(F)cc2)c1O | 16%
6 | CCC/C=C1/OC(=O)C2=C[C@H]3CC[C@]21[C@]1(OC(=O)C2=C1CCC=C2)[C@H]3CCC | 0%
7 | C=C(CC)C[C@@H]1C[C@]2(C(=O)OC)c3[nH]c4ccccc4c3CCN2C1=O | -1%
8 | Cc1ccc(N2C(=O)C(Cl)=C(Cl)C2=O)cc1 | 11%
9 | COc1cc2c(cc1O)CCCCC2 | 4%
10 | CC(C)Cc1cc(O)cc2ccccc12 | 4%
11 | CCN(CC)Cc1cc(Nc2c3ccccc3nc3c4ccccc4n(C)c23)ccc1O | 0%
12 | CC(=O)Nc1ccc(-c2csc(Nc3ccnc4cc(Cl)ccc34)n2)cc1 | 12%
13 | NNc1ccccc1F | -34%
14 | O=C(O)C1(Cc2ccc3c(c2)CCC3)Cc2ccccc2C1=O (stereo not given) | 9%
15 | c1cc2cc(Cc3ccc4[nH]ccc4c3)ccc2[nH]1 | 21%
16 | COc1cc(C(c2cc3c(cc2O)OCO3)N2CCOCC2)ccc1O (stereo not given) | 2%
17 | Cc1c(N)nc(C2CC(=O)N2CC(N)C(N)=O)nc1C(=O)NC(C(=O)NC(C)C(O)C(C)C(=O)NC(C(=O)NCCc1nc(-c2nc(C(=O)NCCNCC(C)O)cs2)cs1)C(C)O)C(OC1OC(CO)C(O)C(O)C1OC1OC(CO)C(O)C(OC(N)=O)C1O)c1cnc[nH]1 (stereo not given) | 94% (active)
18 | Cc1[nH]nc(C(=O)N(C)C)c1N=NN(C)C | -61%
19 | CSc1c(S(C)=O)c2ccccc2n1C (stereo not given) | 20%
20 | CN(C)c1ccc(C=Nc2cnc3ccccc3c2)cc1 | -10%

Row | Compound | growth inhibition
21 | CCCCCCCCCCCCCCCc1nc(SCC(=O)O)n[nH]1 | 2%
22 | Cc1ccc(S(=O)(=O)Oc2c([N+](=O)[O-])cc(C)cc2[N+](=O)[O-])cc1 | 29%
23 | CCOC(=O)c1c(Cl)nnc(-c2ccccc2)c1-c1ccccc1 | 0%
24 | Cc1cc(O)c(C=NC(=S)C(N)=S)c(=O)o1 | 29%
25 | C/C(=N\NC(=S)NC(C)(C)C)c1ccccn1 | 20%
26 | S=C(Nc1ccc(Br)c(Cl)c1)SCc1ccc2c(c1)OCO2 | 49%
27 | CC(=O)Nc1ccc(S(=O)(=O)N/N=C/c2cc(I)cc([N+](=O)[O-])c2O)cc1 | 9%
28 | CCCC(O)CNCc1ccc(N(C)C)cc1 (stereo not given) | -2%
29 | CC(=O)Nc1nnc(-c2coc3ccccc3c2=O)s1 | 7%
30 | COc1ccc(CSC(=S)Nc2ccc(Cl)c(C(F)(F)F)c2)cc1 | 27%
31 | CC(=O)Sc1ccc(Br)cc1 | 0%
32 | O=C(CNc1cccc(Cl)c1)Nn1c(-c2ccccc2)nc2ccccc2c1=O | 7%
33 | Cc1ccc(S(=O)(=O)c2cc(O)c(O)c3ccc(Br)cc23)cc1 | 13%
34 | Fc1cccc2c1cc1ccc3cccc4ccc2c1c34 | -1%
35 | COC1=C(/C(=N/Nc2ccc([N+](=O)[O-])cc2[N+](=O)[O-])c2ccccc2)COC1=O | -2%
36 | CCOC(=O)c1cnccc1CC1(C#N)c2ccccc2C=CN1C(=O)c1ccccc1 (stereo not given) | 5%
37 | CCCCNc1ccc(-c2c(N)nc(N)nc2CC)cc1[N+](=O)[O-] | -7%
38 | O=C(NC1CCN(Cc2ccccc2)CC1)c1cccc(I)c1 | 49%
39 | O/N=C1/CC2CCCc3ccc4cccc1c4c32 (stereo not given) | -18%
40 | CC(C)c1cc(O)c2c(c1O)C1CC3C(C)(C)CCC[C@]23C(=O)O1 (stereo not given in full) | 1%

Same assay, conditions: S. cerevisiae rad50 strain growth inhibition; at 50.0 µM (retest, dose inferred, filed as 5.0); stronger effect = higher value

Row | Compound | growth inhibition
41 | Oc1ccccc1N=CC1CCCCC1 | 40%
42 | CC(O[Si](c1ccccc1)(c1ccccc1)C(C)(C)C)[C@H](NC(=O)OC(C)(C)C)C(=O)O[Si](c1ccccc1)(c1ccccc1)C(C)(C)C (stereo not given in full) | 99% (active)
43 | Cn1c(=O)c2c3oc(=O)cc(O)c3c(=O)n3c4ccccc4n(c1=O)c23 | 83% (active)
44 | CCCCCCCCCCCCCCC(O)C(=O)O (stereo not given) | -27%
45 | O=[N+]([O-])c1cc(I)cc(/C=N/NS(=O)(=O)c2ccc(F)cc2)c1O | 36%
46 | CCC/C=C1/OC(=O)C2=C[C@H]3CC[C@]21[C@]1(OC(=O)C2=C1CCC=C2)[C@H]3CCC | 96% (active)
47 | C=C(CC)C[C@@H]1C[C@]2(C(=O)OC)c3[nH]c4ccccc4c3CCN2C1=O | 94% (active)
48 | Cc1ccc(N2C(=O)C(Cl)=C(Cl)C2=O)cc1 | 99% (active)
49 | COc1cc2c(cc1O)CCCCC2 | 4%
50 | CC(C)Cc1cc(O)cc2ccccc12 | 98% (active)
51 | CCN(CC)Cc1cc(Nc2c3ccccc3nc3c4ccccc4n(C)c23)ccc1O | 23%
52 | CC(=O)Nc1ccc(-c2csc(Nc3ccnc4cc(Cl)ccc34)n2)cc1 | 40%
53 | NNc1ccccc1F | 96% (active)
54 | O=C(O)C1(Cc2ccc3c(c2)CCC3)Cc2ccccc2C1=O (stereo not given) | 9%
55 | c1cc2cc(Cc3ccc4[nH]ccc4c3)ccc2[nH]1 | 26%
56 | COc1cc(C(c2cc3c(cc2O)OCO3)N2CCOCC2)ccc1O (stereo not given) | 25%
57 | Cc1c(N)nc(C2CC(=O)N2CC(N)C(N)=O)nc1C(=O)NC(C(=O)NC(C)C(O)C(C)C(=O)NC(C(=O)NCCc1nc(-c2nc(C(=O)NCCNCC(C)O)cs2)cs1)C(C)O)C(OC1OC(CO)C(O)C(O)C1OC1OC(CO)C(O)C(OC(N)=O)C1O)c1cnc[nH]1 (stereo not given) | 97% (active)
58 | Cc1[nH]nc(C(=O)N(C)C)c1N=NN(C)C | 93% (active)
59 | CSc1c(S(C)=O)c2ccccc2n1C (stereo not given) | 17%
60 | CN(C)c1ccc(C=Nc2cnc3ccccc3c2)cc1 | 10%

Row | Compound | growth inhibition
61 | CCCCCCCCCCCCCCCc1nc(SCC(=O)O)n[nH]1 | 58%
62 | Cc1ccc(S(=O)(=O)Oc2c([N+](=O)[O-])cc(C)cc2[N+](=O)[O-])cc1 | 54%
63 | CCOC(=O)c1c(Cl)nnc(-c2ccccc2)c1-c1ccccc1 | 98% (active)
64 | Cc1cc(O)c(C=NC(=S)C(N)=S)c(=O)o1 | 43%
65 | C/C(=N\NC(=S)NC(C)(C)C)c1ccccn1 | 99% (active)
66 | S=C(Nc1ccc(Br)c(Cl)c1)SCc1ccc2c(c1)OCO2 | 97% (active)
67 | CC(=O)Nc1ccc(S(=O)(=O)N/N=C/c2cc(I)cc([N+](=O)[O-])c2O)cc1 | 71% (active)
68 | CCCC(O)CNCc1ccc(N(C)C)cc1 (stereo not given) | 7%
69 | CC(=O)Nc1nnc(-c2coc3ccccc3c2=O)s1 | 0%
70 | COc1ccc(CSC(=S)Nc2ccc(Cl)c(C(F)(F)F)c2)cc1 | 30%
71 | CC(=O)Sc1ccc(Br)cc1 | 73% (active)
72 | O=C(CNc1cccc(Cl)c1)Nn1c(-c2ccccc2)nc2ccccc2c1=O | 88% (active)
73 | Cc1ccc(S(=O)(=O)c2cc(O)c(O)c3ccc(Br)cc23)cc1 | 97% (active)
74 | Fc1cccc2c1cc1ccc3cccc4ccc2c1c34 | -11%
75 | COC1=C(/C(=N/Nc2ccc([N+](=O)[O-])cc2[N+](=O)[O-])c2ccccc2)COC1=O | -6%
76 | CCOC(=O)c1cnccc1CC1(C#N)c2ccccc2C=CN1C(=O)c1ccccc1 (stereo not given) | 67%
77 | CCCCNc1ccc(-c2c(N)nc(N)nc2CC)cc1[N+](=O)[O-] | 0%
78 | O=C(NC1CCN(Cc2ccccc2)CC1)c1cccc(I)c1 | 68%
79 | O/N=C1/CC2CCCc3ccc4cccc1c4c32 (stereo not given) | -10%
80 | CC(C)c1cc(O)c2c(c1O)C1CC3C(C)(C)CCC[C@]23C(=O)O1 (stereo not given in full) | 49%

Source: PubChem BioAssay (NCI)
